IL1B secr inh – inflammasome signaling inhibition, IL-1 beta readout; THP-1 LPS/ATP IL-1B secretion, AlphaLISA, 16 h; hits give low values; actives 4.7% (n = 360,000); activity change, % at 57.5 µM; AID 743279; in the data active = activity change below about -50%; inconclusive = mostly about -30% to -49%
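Secreted IL-1B measured by AlphaLISA bead assay after 16 h compound exposure of THP-1 cells; compounds (final up to 57.5 uM) added 1 h before LPS (250 ng/mL) and ATP (1.25 mM) stimulation; lower signal means less secretion.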
HepG2 tox – kills HepG2 cells in TGF-b inhibitor counter-screen | AID 588856 | Potency, µM (titrated, usually from 46.1 µM), usual class: cytotoxic | HepG2 CAGA-GFP viability, ATP luminescence, 18 h | actives 0.76% (n = 410,000)
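CellTiter-Glo luminescence gave cytotoxicity after 18 hours at 37 degrees C. The cells were HepG2 CAGA-GFP in 1% FBS DMEM, stimulated with 500 pg/mL TGF-beta after compound addition. %Activity was normalised to no-cell wells (complete cell-killing) and DMSO (no toxicity), and curves were fitted and classified.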
S2 tox – viability counter-screen for ATXN expression inhibitors; S2 cells (HEK-293 line with an ATXN2-luciferase reporter) viability, CellTiter-Fluor protease fluorescence, 24 h; Potency, µM (titrated, usually from 56.7 µM), actives largely listed as cytotoxic; actives 0.49% (n = 400,000); AID 651635; also: nearly all actives have a fitted effect of over 40% in size
TGFb inhibitor – inhibitors of TGF-b signaling | HepG2 CAGA-GFP TGF-b/SMAD3 reporter, GFP fluorescence, 18 h; TGF-beta stimulated, 500 pg/mL final | actives 1.2% (n = 410,000) | Potency, µM (series often up to 46.1 µM), actives largely listed as inhibitors; also: nearly all actives have a fitted effect of over 65% in size
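Cell-based qHTS in HEPG2 carrying a CAGA-GFP Smad reporter; compounds added before 500 pg/mL final TGF-beta, 18 h incubation at 37 degrees C, GFP fluorescence quantified per cell by imaging cytometry.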
ATXN2 expr inh – inhibitors of ATXN2 expression | Potency, µM (doses to about 57 µM), actives largely listed as inhibitors | HEK-293 ATXN2-luciferase reporter, luminescence, 24 h | AID 1745845 | actives 0.72% (n = 360,000); also: nearly all actives have a fitted effect of over 55% in size
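qHTS (up to 57 uM final) was run with 24 h compound exposure of reporter cells at 37 °C. Each well was multiplexed: SteadyGlo luminescence measured ATXN2-luciferase expression after a fluorogenic Gly-Phe-AFC viability readout (25 uM final).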
Each line names hits and unclear results; the compound was inactive in the other large screens; ! = a repeat was not active. Sampled rows, rich in hits. Any-hit rate of the full collection: about 5.7%. Unless noted, calls follow the shape of the dose curve; as a rule, active = well fitted curve in the direction sought with a large enough effect; inconclusive = small, poorly fitted or top-dose-only effect, or another doubt; inactive = no such curve, though single readings can be large; an effect the other way counts as inactive or inconclusive.

Cc1onc(-c2cccc(Cl)c2Cl)c1C(=O)O/N=C(\N)c1ccc([N+](=O)[O-])o1	TGFb inhibitor inconclusive (no result: IL1B secr inh)
O=C(O)C(c1ccccc1)N1C(=O)/C(=C/c2cccs2)SC1=S (centres undefined)	none
Cc1ccc(-c2ccccc2NC(=O)CCl)o1	IL1B secr inh -59
COc1cc(-c2cc(C(=O)NCc3ccc(S(N)(=O)=O)cc3)c3ccccc3n2)cc(OC)c1OC	IL1B secr inh -62
O=C(Nc1ccccc1)NC1CCCCCCC1	IL1B secr inh inconclusive
CC(C)(C)OC(=O)NCCCCCNC(=O)c1nc[nH]c1C(=O)NCCCCCNC(=O)OC(C)(C)C	S2 tox 25µM, TGFb inhibitor inconclusive, ATXN2 expr inh 22µM
Cc1nc(P(=O)(c2ccccc2)c2ccccc2)c(N2CCOCC2)o1	none
CC1=CC(O)=NS(=O)(=O)O1	none (no result: IL1B secr inh, S2 tox, ATXN2 expr inh)
CN(Cc1cnc2nc(N)nc(N)c2n1)c1ccc(C(=O)N[C@@H](CCC(=O)O)C(=O)O)cc1	S2 tox inconclusive, ATXN2 expr inh 31.6µM!
CCc1ccc(C(CNC(=O)c2ccc3c(=O)n(-c4ccccc4F)c(=S)[nH]c3c2)N(C)C)cc1 (centres undefined)	IL1B secr inh -81.6
COc1ccccc1/C=N/NC(=O)c1cccc(OC(F)(F)C(F)F)c1	none
CC(=O)c1cccc(NC(=O)CSc2nc(C3CC3)nc3ccccc23)c1	IL1B secr inh -96, S2 tox inconclusive
CC1CCN(CCCNC(=O)c2ccc3c(=O)n(Cc4ccc(Cl)cc4)c(=S)[nH]c3c2)CC1	S2 tox inconclusive (no result: IL1B secr inh)
CN1C(=O)NC2(O)C(=O)c3ccccc3C12O (centres undefined)	HepG2 tox 10µM
CC(C)C[C@H]1CNC(=S)N1C[C@H]1CCCN1C[C@H](Cc1ccc(O)cc1)N1C[C@H](Cc2ccc(O)cc2)N(CC2CCCCCC2)C1=S	IL1B secr inh inconclusive, HepG2 tox 13µM, S2 tox 13µM, TGFb inhibitor inconclusive, ATXN2 expr inh 18µM
CC1CCN(CCCCOc2ccc([N+](=O)[O-])cc2)CC1	none
Cc1csc2nc(COc3ccccc3NC(=O)c3ccccc3Cl)cc(=O)n12	none (no result: IL1B secr inh)
Cc1ccc(C(=O)NCc2ccc3c(c2)OCO3)c(Cl)c1	none (no result: ATXN2 expr inh)
O=C(NC(=S)Nc1cc(C(F)(F)F)ccc1N1CCOCC1)c1ccco1	IL1B secr inh inconclusive, ATXN2 expr inh inconclusive
O=C1CSC(=S)N1Cc1cccnc1	IL1B secr inh -84, S2 tox inconclusive, TGFb inhibitor 7.9µM, ATXN2 expr inh inconclusive
CCC1CN(CCNC(=O)c2cccc(C(=O)OC)c2)Cc2cc(OC)ccc2O1 (centres undefined)	none (no result: IL1B secr inh, HepG2 tox, TGFb inhibitor, ATXN2 expr inh)
CC(=O)/C(=N\Nc1ccc(Cl)cc1)Sc1nnc(-c2ccccc2)n1-c1ccccc1	none
O=c1oc(=O)c2ccccc2c2ccccc12	S2 tox inconclusive
COc1ccc(OC)c(S(=O)(=O)NCCc2csc3nc(-c4ccccc4)nn23)c1	none (no result: IL1B secr inh, S2 tox, ATXN2 expr inh)
CSc1c(SCc2ccccc2)cnn(-c2ccccc2)c1=O	IL1B secr inh -98
COc1ccc(-c2csc(NC(=O)c3c(OC)cccc3OC)n2)cc1	HepG2 tox 14.1µM
COc1ccc(C2c3c(-c4ccccc4)n[nH]c3C(=O)N2c2ccc(C(=O)O)cc2)cc1 (centres undefined)	none
O=C(COc1ccc(F)cc1Br)N1CCN(c2ncccn2)CC1	none
COc1cc(/C=C/C(=O)O)ccc1O	none
O=[N+]([O-])c1ccc(CN2CCC(Cc3ccccc3)CC2)cc1	S2 tox inconclusive (no result: ATXN2 expr inh)
COc1cccc(C(C)(O)c2nc(-c3ccccc3)cs2)c1 (centres undefined)	none
CC(C)C[C@@H](CNCC(=O)[C@H](CC(C)C)NC(=O)c1[nH]cnc1C(=O)N[C@@H](C)CN)NC(=O)c1nc[nH]c1C(=O)N[C@@H](CC(=O)O)C(=O)O	IL1B secr inh -55.2
Cc1cc(C)c2c(SC(C)C)nc(N)nc2n1	none (no result: ATXN2 expr inh)
Cc1ccccc1NS(=O)(=O)c1ccc2[nH]cc(C(=O)NC(C)c3ccccc3)c(=O)c2c1 (centres undefined)	TGFb inhibitor inconclusive (no result: IL1B secr inh, S2 tox, ATXN2 expr inh)
CNC(=S)N/N=C/c1ccccc1Cl	IL1B secr inh -50
CN(C)CCNC(=O)c1ccc(Sc2ccc(Br)cc2)c([N+](=O)[O-])c1	IL1B secr inh -70.3
CCC1C(=O)CC(c2ccc([N+](=O)[O-])cc2)NC1c1ccc([N+](=O)[O-])cc1 (centres undefined)	IL1B secr inh -100, TGFb inhibitor inconclusive
CC(C)c1ccc2[nH]c3c(c2c1)CCC/C3=N\NC(=O)c1ccncc1	IL1B secr inh -53 (no result: S2 tox)
CC(C)(C)NC(=O)CSc1ncnc2c1nnn2Cc1ccccc1Cl	IL1B secr inh -60, TGFb inhibitor inconclusive
CC1(C)SCCN(S(=O)(=O)c2ccc(OCC#CCO)cc2)[C@@H]1C(=O)NO	none (no result: IL1B secr inh, HepG2 tox, S2 tox, TGFb inhibitor)
